The target of this test is 4-diphosphocytidyl-2-C-methyl-D-erythritol kinase, chloroplastic (Arabidopsis thaliana) (UniProt O81014). Kind of test: Confirmatory Assay for Inhibitors of Human Galactokinase (GALK): CDP-Me assay counterscreen. Particulars: ATP depletion, Kinase-Glo luminescence. In outline: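 CMK (0.25 ug/mL) with 15 uM ATP and 30 uM CDP-ME in 20 mM HEPES pH8.0, 5 mM MgCl2, 40 mM KCl, 1 mM DTT, 0.01% BSA; 1 h room temperature. Residual ATP read by Kinase-Glo Plus luminescence.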

Our source for the Potency values is PubChem BioAssay AID2017 (National Center for Advancing Translational Sciences (NCATS), 2009).

Each structure is given as a SMILES string. Inconclusive results are not listed. Activity calls are given as the source filed them. Calls follow the shape of the dose curve; as a rule, active = well fitted curve in the direction sought with a large enough effect; inconclusive = small, poorly fitted or top-dose-only effect, or another doubt; inactive = no such curve, though single readings can be large or run the other way.

4-diphosphocytidyl-2-C-methyl-D-erythritol kinase, chloroplastic (Arabidopsis thaliana), sequence (O81014 whole entry, looked up): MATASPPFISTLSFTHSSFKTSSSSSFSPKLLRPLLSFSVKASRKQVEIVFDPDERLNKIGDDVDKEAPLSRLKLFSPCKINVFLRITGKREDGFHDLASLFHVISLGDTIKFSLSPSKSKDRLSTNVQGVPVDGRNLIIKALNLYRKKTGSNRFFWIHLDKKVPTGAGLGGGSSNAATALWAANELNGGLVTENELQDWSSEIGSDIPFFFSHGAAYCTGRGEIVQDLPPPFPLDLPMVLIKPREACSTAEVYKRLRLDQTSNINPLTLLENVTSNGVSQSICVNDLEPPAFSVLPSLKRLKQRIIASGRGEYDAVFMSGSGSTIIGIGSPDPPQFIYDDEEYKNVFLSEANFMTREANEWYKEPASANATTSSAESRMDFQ

For the molecule `COc1cc(/C=C2\C(=N)N3N=C(S(=O)(=O)CC(C)C)SC3=NC2=O)ccc1OC(=O)c1ccco1`, the Potency was 29.8 µM (active).
